Results with a measured potency or affinity are listed apart. Records with an inconclusive call do not appear. Active and inactive are the calls of the source.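 How the source made its calls, unless noted: active means a dose-response fit showing signal loss, with half-maximal concentration no higher than twice the top tested dose; inconclusive means flat fit between 30% and 70% signal loss, or poor fit; inactive means the rest.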
Columns and labels:
[1] = fungal growth arrest, C. neoformans – Alamar Blue, cherry-picks, dose response (AID 686998;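 active means falling signal with fitted half-maximal potency no higher than twice the top valid tested dose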); settings: Cryptococcus neoformans growth, 24 h; series mostly up to 35 µM
[2] = C. neoformans lysis by adenylate kinase leakage – AK release luminescence, cherry-picks, dose response (AID 687000;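 active means fitted dose curve reaches 40% lysis signal rise at or below the highest valid concentration tested for that sample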;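 further: luminescent detection of adenylate kinase leaking from lysed yeast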); settings: 4 h, 100% = twice the neutral-control signal; series mostly up to 15 µM
[3] = viability loss in HepG2 hepatoma cells – cell-based, cherry-picks, set 2, cytotoxicity control, dose response (AID 687002); settings: ATP luminescence (CellTiter-Glo), 48 h; series mostly up to 26 µM
[4] = viability loss in HeLa cells – cell-based, ATP luminescence, cherry-pick samples, cytotoxicity control, dose response (AID 687004;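 active means a fitted half-maximal concentration no higher than twice the top valid tested dose, with signal falling as cells die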); settings: ATP luminescence (CellTiter-Glo), 48 h; series mostly up to 26 µM

Measured: outcome

C[C@@H]1CN([C@@H](C)CO)C(=O)c2cc(NC(=O)CCN3CCOCC3)ccc2O[C@@H]1CN(C)Cc1ccc(C(=O)O)cc1
inactive: all assays above

CNC(=O)C[C@@H]1CC[C@@H]2[C@H](COC[C@@H](O)CN2C(=O)Nc2ccc3c(c2)OCO3)O1
inactive: all assays above

C[C@H](CO)N1C[C@H](C)[C@H](CN(C)C(=O)Nc2cccc(F)c2)Oc2ncc(C#CCN(C)C)cc2C1=O
inactive: all assays above

CC1(C(=O)Nc2ccc3ccccc3c2)CCC(=O)N1C1CC1 (stereo not given)
inactive: all assays above

Cc1ccccc1S(=O)(=O)N[C@H]1CC[C@H](CCNS(=O)(=O)c2cccc(F)c2)O[C@H]1CO
inactive: all assays above

CCCNC(=O)N(C)C[C@@H]1Oc2ncc(C#CC3CCCCC3)cc2C(=O)N([C@H](C)CO)C[C@@H]1C
inactive: all assays above

CCS(=O)(=O)N1CCCCN2[C@H](C1)[C@@H](c1ccc(-c3ccc(C#N)cc3)cc1)[C@@H]2CO
inactive: all assays above

C[C@@H]1CN([C@H](C)CO)C(=O)c2cc(NS(=O)(=O)c3ccccc3)ccc2O[C@H]1CN(C)C(=O)NC1CCCCC1
inactive: all assays above

O=C(C[C@@H]1CC[C@H]2[C@@H](COC[C@@H](O)CN2C(=O)Nc2ccc(Cl)cc2)O1)NCCc1ccncc1
inactive: all assays above

CO[C@@H]1CN(C)C(=O)c2cc(NS(=O)(=O)c3ccc(C)cc3)ccc2OC[C@@H](C)N(C)C[C@@H]1C
inactive: all assays above

C[C@@H]1CN([C@@H](C)CO)C(=O)c2cc(NS(=O)(=O)c3cn(C)cn3)ccc2O[C@@H](C)CCCCO[C@H]1CN(C)C
inactive: all assays above

CN(C)C(=O)c1ccc(-c2ccc([C@H]3[C@H](CO)N4CCCCN(CCC(F)(F)F)C[C@@H]34)cc2)cc1
inactive: all assays above

O=C(C[C@H]1C[C@@H]2c3cc(NC(=O)c4cccnc4)ccc3O[C@@H]2[C@@H](CO)O1)NCCc1ccccc1
inactive: all assays above

O=C(NC(=S)Nc1ccc(CN2CCOCC2)cc1)c1ccc([N+](=O)[O-])cc1
inactive: all assays above

C[C@H]1CN([C@@H](C)CO)C(=O)Cc2cc(NS(=O)(=O)c3ccc(F)cc3)ccc2O[C@@H]1CN(C)S(=O)(=O)c1ccc(F)cc1
inactive: all assays above

CO[C@@H]1CN(C)C(=O)c2ccc(NC(C)=O)cc2OC[C@@H](C)N(C(=O)c2ccccn2)C[C@H]1C
inactive: all assays above

CNC(=O)C[C@@H]1CC[C@@H]2[C@H](COc3ccc(NC(=O)c4cc(C)on4)cc3C(=O)N2C)O1
inactive: all assays above

C[C@H]1CCCCO[C@H](CN(C)Cc2ccncc2)[C@@H](C)CN([C@@H](C)CO)C(=O)c2cc(NC(=O)CCCN(C)C)ccc2O1
inactive: all assays above

COc1ccccc1NC(=O)N[C@H]1CC[C@@H](CCn2cc(-c3ccccc3OC)nn2)O[C@@H]1CO
inactive: all assays above

O=C(C[C@@H]1C[C@@H]2c3cc(NC(=O)Nc4ccc(F)cc4)ccc3O[C@@H]2[C@@H](CO)O1)NCC1CC1
inactive: all assays above

CCC(=O)N1[C@@H]2Cn3c(ccc(C4=CCCCC4)c3=O)[C@H]1[C@@H](C(=O)N[C@H](C)c1ccccc1)[C@@H]2CO
inactive: all assays above

O=C(C[C@@H]1C[C@@H]2c3cc(NC(=O)C4CCC4)ccc3O[C@@H]2[C@H](CO)O1)NCc1cccc(F)c1
inactive: all assays above

C[C@@H]1CN([C@H](C)CO)C(=O)c2cc(NC(=O)Nc3cccc4ccccc34)ccc2O[C@@H](C)CCCCO[C@@H]1CN(C)Cc1ccc2c(c1)OCO2
inactive: all assays above

Cc1cccc(C)c1NC(=O)C(C)N1CCCC1 (stereo not given)
inactive: all assays above

CCS(=O)(=O)NCC[C@@H]1CC[C@@H](NS(=O)(=O)c2cccc(F)c2)[C@@H](CO)O1
inactive: all assays above

O=C(C[C@@H]1C=C[C@@H](NC(=O)C2CCC2)[C@H](CO)O1)NC1CCC1
inactive: all assays above

CO[C@@H]1CN(C)C(=O)c2cc(NC(=O)C3CC3)ccc2OC[C@H](C)N(C(=O)c2ccncc2)C[C@H]1C
inactive: all assays above

COc1ccc(-c2cnc3c(c2)C(=O)N([C@@H](C)CO)C[C@@H](C)[C@@H](CN(C)S(C)(=O)=O)O3)cc1
inactive: all assays above

C[C@H](CO)N1C[C@H](C)[C@H](CN(C)C(=O)c2ccccn2)Oc2ncc(-c3ccccc3)cc2C1=O
inactive: all assays above

CN1C(=O)c2cc(NS(=O)(=O)c3cccc(F)c3)ccc2OC[C@@H]2O[C@@H](CC(=O)O)CC[C@H]21
inactive: all assays above

COc1ccc(CN(C)C[C@H]2OCCCC[C@@H](C)Oc3ccc(NC(=O)c4ccccc4)cc3C(=O)N([C@H](C)CO)C[C@@H]2C)cc1
inactive: all assays above

COc1ccc(NC(=O)N(C)C[C@H]2OCCCC[C@H](C)Oc3ccc(NC(=O)C4CCCCC4)cc3C(=O)N([C@@H](C)CO)C[C@@H]2C)cc1
inactive: all assays above

COc1ccc(NC(=O)N(C)C[C@H]2OCCCC[C@@H](C)Oc3ccc(N(C)C)cc3C(=O)N([C@H](C)CO)C[C@H]2C)cc1
inactive: all assays above

C[C@H]1CN([C@@H](C)CO)C(=O)c2cccc(NS(=O)(=O)c3cn(C)cn3)c2O[C@@H]1CN(C)CC1CCCCC1
inactive: all assays above

COc1ccccc1-c1cnc2c(c1)C(=O)N([C@@H](C)CO)C[C@@H](C)[C@H](CN(C)C(=O)c1cccnc1)O2
inactive: all assays above

O=C(CN(c1ccc(F)cc1)S(=O)(=O)c1ccccc1)NC1CCCCCC1
inactive: all assays above

CCCN(C)C[C@@H]1OCCCC[C@H](C)Oc2ccc(NS(=O)(=O)c3ccc(C)cc3)cc2C(=O)N([C@H](C)CO)C[C@@H]1C
inactive: all assays above

O=C(CN(c1ccccc1)S(=O)(=O)c1ccc(F)cc1)NC1CCS(=O)(=O)C1 (stereo not given)
inactive: all assays above

Cc1cc(C)c(NC(=O)C2CCCN2C)c(C)c1 (stereo not given)
inactive: all assays above

O=C(C[C@@H]1CC[C@H](NC(=O)Cc2ccccn2)[C@H](CO)O1)NCCc1ccccc1
inactive: all assays above

COc1ccc(S(=O)(=O)Nc2ccc3c(c2)C(=O)N([C@@H](C)CO)C[C@H](C)[C@@H](CN(C)C)OCCCC[C@H](C)O3)cc1
inactive: all assays above

COCC(=O)N(C)C[C@@H]1Oc2ncc(C#CCC3CCCC3)cc2C(=O)N([C@@H](C)CO)C[C@H]1C
inactive: all assays above

O=C(CSc1ncnc2c1cnn2-c1ccc(Cl)cc1)NCc1ccc2c(c1)OCO2
inactive: all assays above

COCCNC(=O)C[C@@H]1C[C@@H]2c3cc(NC(=O)C4CCOCC4)ccc3O[C@@H]2[C@@H](CO)O1
inactive: all assays above

Cc1cc(C(=O)Nc2cccc3c2O[C@H](CN(C)S(=O)(=O)c2ccccc2)[C@H](C)CN([C@H](C)CO)C3=O)n(C)n1
inactive: all assays above

COc1ccc(-n2ncc3c(SCC(=O)NNC(C)=O)ncnc32)cc1
inactive: all assays above

Cc1noc(C)c1NC(=O)N(C)C[C@@H]1Oc2ccc(NC(=O)C3CC3)cc2CC(=O)N([C@H](C)CO)C[C@@H]1C
inactive: all assays above

COCC(=O)NC[C@@H]1N[C@@H](CO)[C@H]1c1ccc(C2=CCCC2)cc1
inactive: all assays above

COc1ccccc1NC(=O)N[C@@H]1CC[C@H](CCn2cc(-c3ccccc3OC)nn2)O[C@H]1CO
inactive: all assays above

CN1C(=O)c2cccc3c(S(=O)(=O)N(C)C)ccc1c23
inactive: all assays above

Cc1ccc(NC(=O)C2(C)CCCN2CC(C)C)cc1C (stereo not given)
inactive: all assays above

COCC(=O)N1C[C@H](C)[C@@H](OC)CN(C)C(=O)c2ccc(NS(C)(=O)=O)cc2OC[C@@H]1C
inactive: all assays above

C[C@H]1CN([C@@H](C)CO)C(=O)c2cccc(NS(C)(=O)=O)c2O[C@@H]1CN(C)Cc1ccc(-c2ccccc2)cc1
inactive: all assays above

COc1ccc(NC(=O)N(C)C[C@H]2OCc3ccccc3-c3c(n(C)c4ccccc34)C(=O)N([C@H](C)CO)C[C@@H]2C)cc1
inactive: all assays above

Cc1cccc(N2CCN(C(=O)C3CCC(=O)N3C(C)C)CC2C)c1 (stereo not given)
inactive: all assays above

— PubChem BioAssay
